IL-1B inflam inh – qHTS for Inhibitors of Inflammasome Signaling: IL-1-beta AlphaLISA Primary Screen; THP-1 LPS/ATP IL-1B secretion, AlphaLISA, 16 h; active compounds read low; AID 743279, 2014; 360,000 compounds, 4.7% hits; activity change, % at 57.5 µM; in the data active means activity change below about -50%; inconclusive means mostly about -30% to -49%
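THP-1 cells pretreated 1 hr with compounds (up to 57.5 uM final), then stimulated with LPS (250 ng/mL final) plus ATP (1.25 mM final); secreted IL-1B measured by AlphaLISA after 16 hr, decreased signal indicating inhibition.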
DT40 TDP1 no CPT – qHTS for Inhibitors of human tyrosyl-DNA phosphodiesterase 1 (TDP1): qHTS in cells in absence of CPT. DT40 Tdp1-/- hTDP1 cells, no CPT, ATP luminescence, 48 h. Potency, µM (top dose mostly 46.2 µM), for inactives: at the top dose activity change, negative = growth inhibition, usual class: inhibitors. 420,000 compounds, 15% hits. AID 686978, 2013; further: potency means the concentration at half of the fitted maximal effect; nearly all actives have a fitted effect of over 55% in size
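Cells were dispensed at 400 per well, compounds added by pin tool, plates incubated ≥48 hr at 37 °C, then CellTiter-Glo added for 30 min at room temperature before luminescence reading. Line: DT40 Tdp1-/- complemented with hTDP1; camptothecin omitted.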
HT1080-NT tox – qHTS for induction of synthetic lethality in tumor cells producing 2HG: qHTS for the HT-1080-NT fibrosarcoma cell line; Potency, µM (titrated, usually from 46.1 µM), for the others: top-dose activity, negative = less viability, actives largely listed as cytotoxic; HT-1080-NT fibrosarcoma viability, CellTiter-Glo ATP luminescence, 48 h; 360,000 compounds, 1.6% hits;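 further: NT is the 2HG producing partner of a matched IDH1 knockdown line; potency means the concentration at half of the fitted maximal effect; 0% = DMSO-treated cells and -100% = media-only wells without cells; nearly all actives have a fitted effect of over 55% in size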
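750 cells/well, RPMI + 5% FBS; 2 h settle, compound pin-transfer, 48 h at 37 degrees C. CellTiter-Glo 10 min RT, luminescence. Normalized to DMSO and media-only wells.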
ELG1 repair inh – qHTS screen for small molecules that inhibit ELG1-dependent DNA repair in human embryonic kidney (HEK293T) cells expressing luciferase-tagged ELG1; HEK293T ELG1-luciferase reporter, luminescence, 16 h; DNA damage induced by 5-fluorouridine; Potency, µM (titrated, usually from 46.1 µM), for inactives: top-dose activity change, negative = inhibition, most hits filed as inhibitors; 330,000 compounds, 2.3% hits; AID 504467, 2011; further: potency means the concentration at half of the fitted maximal effect; nearly all actives have a fitted effect of over 55% in size
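Luminescence from the luciferase reporter, measured 30 min after ONE-Glo reagent at room temperature, was the read-out. Beforehand, 2,000 cells per well were exposed for 16 hr at 37 °C to 5-fluorouridine together with compound or vehicle.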
DT40 TDP1 CPT – qHTS for Inhibitors of human tyrosyl-DNA phosphodiesterase 1 (TDP1): qHTS in cells in presence of CPT. chicken DT40 Tdp1-/-;hTDP1 cells + 20 nM CPT, ATP luminescence, 48 h. Potency, µM (doses to about 46.2 µM), without a hit: at the highest dose activity change, negative = growth inhibition, actives largely listed as inhibitors. 420,000 compounds, 12% hits. AID 686979, 2013; further: potency means the concentration at half of the fitted maximal effect; nearly all actives have a fitted effect of over 55% in size
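Chicken DT40 Tdp1-/- cells complemented with human TDP1, 400 cells/well, exposed to compounds plus 20 nM camptothecin for at least 48 h at 37 C; viability read as ATP content by CellTiter-Glo luminescence.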
HT1080 IDH1KD tx – qHTS for induction of synthetic lethality in tumor cells producing 2HG: qHTS for the HT-1080-IDH1KD cell line | HT-1080 IDH1 knockdown viability, ATP luminescence, 48 h | Potency, µM (series often up to 46.1 µM), without a hit: at the top dose activity, negative = toxicity, hits mostly cytotoxic | 360,000 compounds, 2% hits | AID 686971, 2013;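 further: potency means the concentration at half of the fitted maximal effect; 0% = DMSO wells and -100% = cell-free medium wells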
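Luminescent ATP read-out (CellTiter-Glo, 10 min at room temperature) after 48 h compound exposure at 37 °C gave viability of IDH1-knockdown HT-1080 cells. Activity was normalised to DMSO and cell-free wells, then fitted as concentration-response curves.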
* = called active by the depositor; [ ] = another dose, or the depositor's remark. Sampled rows, rich in hits. Any-hit rate of the full collection: about 19%. Unless noted, the call rests on the fitted dose curve; in most records, active means well fitted curve in the direction sought with a large enough effect; inconclusive means small, poorly fitted or top-dose-only effect, or another doubt; inactive means no such curve, though single readings can be large; an effect the other way counts as inactive or inconclusive. Unless noted, on the % scale 0 is the no-effect control and ±100 the full control effect.

How did COc1ccc2c(c1)CC(C(=O)Nc1ccc(Br)c(C)c1)CO2 (configuration not stated) do in these assays?
DT40 TDP1 no CPT: inconclusive; DT40 TDP1 CPT: -30%

How did Cn1c(CCN2CCN(c3ccccn3)CC2)nc2cc(NS(=O)(=O)c3ccc(Cl)cc3)ccc21 do in these assays?
IL-1B inflam inh: -76*; DT40 TDP1 no CPT: inconclusive; HT1080-NT tox: inconclusive; ELG1 repair inh: -25%; DT40 TDP1 CPT: inconclusive; HT1080 IDH1KD tx: inconclusive

Results for Cc1ccc(-n2nc3c(n2)/C(=N/O)CC/C3=N\O)cc1 ?
IL-1B inflam inh: -23; DT40 TDP1 no CPT: 16µM*; HT1080-NT tox: -6%; ELG1 repair inh: inconclusive; DT40 TDP1 CPT: inconclusive; HT1080 IDH1KD tx: -24%

What do the screens show for `O=C1NCCN(Cc2cccc(Oc3ccccc3)c2)C1CC(=O)N1CCCO1` (configuration not stated)?
IL-1B inflam inh: 10; DT40 TDP1 no CPT: -23%; HT1080-NT tox: -8%; ELG1 repair inh: -11%; DT40 TDP1 CPT: -28%; HT1080 IDH1KD tx: -29%

How did Nc1ccc(Cc2ccc([N+](=O)[O-])cc2)cc1 do in these assays?
IL-1B inflam inh: -50*; DT40 TDP1 no CPT: inconclusive; HT1080-NT tox: -8%; DT40 TDP1 CPT: -25%; HT1080 IDH1KD tx: -10%

What do the screens show for `Cc1ccc(/C=N/NC(=O)c2ccc(NC(=O)c3ccccc3Cl)cc2)o1`?
IL-1B inflam inh: -71*; DT40 TDP1 no CPT: -15%; HT1080-NT tox: 0%; ELG1 repair inh: -2%; DT40 TDP1 CPT: 7%; HT1080 IDH1KD tx: -1%

What do the screens show for `Cc1cc(C)c(C)c(S(=O)(=O)N2CCN(CC(=O)Nc3sccc3C#N)CC2)c1C`?
IL-1B inflam inh: 17; DT40 TDP1 no CPT: inconclusive; HT1080-NT tox: -13%; ELG1 repair inh: inconclusive; DT40 TDP1 CPT: 26µM*; HT1080 IDH1KD tx: inconclusive

How did O=C(CC1C=CCC1)Nc1ccccc1 (configuration not stated) do in these assays?
IL-1B inflam inh: -17; DT40 TDP1 no CPT: -3%; HT1080-NT tox: 4%; DT40 TDP1 CPT: 13%; HT1080 IDH1KD tx: -1%

How did O=C(NCC1CCC2(CCN(Cc3cc4ccccc4o3)CC2)O1)c1ccccc1 (configuration not stated) do in these assays?
DT40 TDP1 no CPT: -12%; DT40 TDP1 CPT: 10%[9.04 µM]

How did COc1cccc(CNC(=O)c2oc3c(c2C)-c2nn(Cc4cccc(Cl)c4)cc2CC3)c1 do in these assays?
DT40 TDP1 no CPT: 18µM*; DT40 TDP1 CPT: inconclusive

What do the screens show for `Cc1cccc(NC(=O)C2CCCN(S(=O)(=O)c3ccc4c(c3)oc(=O)n4C)C2)c1C` (configuration not stated)?
DT40 TDP1 no CPT: -27%; DT40 TDP1 CPT: -5%

What do the screens show for `COC(=O)c1c(NC(=O)/C=C/C(=O)O)sc(Cc2ccccc2)c1C`?
IL-1B inflam inh: -111*; DT40 TDP1 no CPT: inconclusive; HT1080-NT tox: -29%; ELG1 repair inh: -9%; DT40 TDP1 CPT: 21µM*; HT1080 IDH1KD tx: inconclusive

Results for CCOc1cc(/C=N/NC(=O)c2c(-c3ccccc3)noc2C)ccc1O ?
IL-1B inflam inh: 38; DT40 TDP1 no CPT: -7%; HT1080-NT tox: 2%; ELG1 repair inh: -5%; DT40 TDP1 CPT: -23%; HT1080 IDH1KD tx: 3%

Results for CC(=O)c1cccc(CN2CCC(C(=O)Nc3ccc(Oc4cccnc4)cc3)CC2)c1 ?
IL-1B inflam inh: inactive; DT40 TDP1 no CPT: 23µM*; HT1080-NT tox: -10%; ELG1 repair inh: inconclusive; DT40 TDP1 CPT: inconclusive; HT1080 IDH1KD tx: inconclusive

What do the screens show for `COCCN1C(=O)Cc2c1nc(N)c1c(N)nc(N3CCN(c4ccc(F)cc4)CC3)c(C#N)c21`?
IL-1B inflam inh: 35; DT40 TDP1 no CPT: 2.1µM*; HT1080-NT tox: 0%; ELG1 repair inh: 5%; DT40 TDP1 CPT: 8.2µM*; HT1080 IDH1KD tx: -4%

How did CC(=O)c1cccc(NC(=O)c2ccc(N(C)S(C)(=O)=O)cc2)c1 do in these assays?
IL-1B inflam inh: 23; DT40 TDP1 no CPT: -26%; HT1080-NT tox: -1%; ELG1 repair inh: 14%; DT40 TDP1 CPT: -13%; HT1080 IDH1KD tx: -4%

Results for O=C(Cc1csc2ccccc12)NCc1cccc(Br)c1 ?
DT40 TDP1 no CPT: 21µM*; DT40 TDP1 CPT: 16µM*

How did CC(=O)N1CCCc2cc(S(=O)(=O)N3CCC(C(=O)N(C)C4CCCCC4)CC3)ccc21 do in these assays?
DT40 TDP1 no CPT: 23µM*; DT40 TDP1 CPT: inconclusive

Results for Cc1ccc2c(c1)C(=O)C(=O)N2Cc1ccc(OCCC(C)C)cc1 ?
DT40 TDP1 no CPT: 0.41µM*; DT40 TDP1 CPT: 0.41µM*

Results for COc1ccc(NC(=O)c2ccccc2C)c(OC)c1 ?
IL-1B inflam inh: 0; DT40 TDP1 no CPT: -22%; HT1080-NT tox: 9%; ELG1 repair inh: inconclusive; DT40 TDP1 CPT: -9%; HT1080 IDH1KD tx: -1%

What do the screens show for `Cc1ccc(-c2cc(C(F)(F)F)n3ncc(C(=O)NCc4ccco4)c3n2)cc1`?
IL-1B inflam inh: -19; DT40 TDP1 no CPT: inconclusive; HT1080-NT tox: 16%; ELG1 repair inh: inconclusive; DT40 TDP1 CPT: 9%; HT1080 IDH1KD tx: 20%

How did CC(=O)c1ccc(NC(=S)NCc2ccc(Cl)cc2Cl)cc1 do in these assays?
IL-1B inflam inh: -16; DT40 TDP1 no CPT: 23µM*; HT1080-NT tox: 0%; ELG1 repair inh: inconclusive; DT40 TDP1 CPT: inconclusive; HT1080 IDH1KD tx: 0%

What do the screens show for `COc1ccc(CCC(=O)NO)cc1`?
DT40 TDP1 no CPT: 16µM*; DT40 TDP1 CPT: 11µM*

Compound activity deposited in PubChem BioAssay by National Center for Advancing Translational Sciences (NCATS).
